This is a sample that favours compounds with a hit; in the whole collection about 12% have one here.
HP1b binding inh: HTS for Inhibitors of HP1-beta Chromodomain Interactions with Methylated Histone Tails. Potency, µM (highest dose often 114 µM), actives largely listed as inhibitors. Chromobox protein homolog 1 (Homo sapiens), P83916. AlphaScreen HP1-beta / biotin-H3K9me3 peptide binding. AID 540317, 2011. actives 0.56% (n = 390,000); further: nearly all actives have a fitted effect of over 70% in size
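Compound inhibition of the preformed complex between 50 nM HP1-beta and 50 nM biotinylated H3K9me3 peptide was read by AlphaScreen. Buffer was PBS pH 7.4 with 0.01% Tween-20. Incubations ran 30 min at room temperature, with 10 ug/mL donor/acceptor beads.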
Sfp PPTase inh: qHTS Assay for Inhibitors of Bacillus subtilis Sfp phosphopantetheinyl transferase (PPTase); 4'-phosphopantetheinyl transferase ffp (Bacillus subtilis), Q9F4F7; Biochemical Sfp PPTase activity, qHTS; Potency, µM, most hits filed as inhibitors; actives 3.5% (n = 310,000);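 further: the enzyme is Sfp with the accession as filed and its product quenches rhodamine fluorescence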
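Fluorescence-quenching assay with 15 nM Sfp, 5 uM rhodamine-CoA and 12.5 uM BHQ-2-labelled ybbR peptide in pH 7.6 Hepes/MgCl2 buffer. Enzyme was pre-incubated with compound for 15 min at room temperature. Rate was taken from the 30-min fluorescence change (525/598 nm).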
BAZ2B block: qHTS Assay for Inhibitors of BAZ2B; AlphaScreen BAZ2B-H3K14Ac peptide displacement; Potency, µM (series often up to 114 µM), hits mostly inhibitors; actives 4.4% (n = 360,000); further: nearly all actives have a fitted effect of over 60% in size
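AlphaScreen luminescence quantifies BAZ2B engagement of H3K14Ac peptide; the protein and biotinylated peptide are both at 50 nM final, buffer PBS pH 7.4 with 0.01% Tween-20, all steps at room temperature.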
JMJD2A Tudor inh: qHTS Assay for Inhibitors of JMJD2A-Tudor Domain; Potency, µM (titrated, usually from 114 µM), most hits filed as inhibitors; Lysine-specific demethylase 4A (Homo sapiens), O75164; AlphaScreen JMJD2A-Tudor / H3K4me3 peptide binding; actives 4.4% (n = 390,000); further: nearly all actives have a fitted effect of over 50% in size
G9a inh-1: qHTS Assay for Inhibitors of Histone Lysine Methyltransferase G9a. Histone-lysine N-methyltransferase EHMT2 (Homo sapiens), Q96KQ7. G9a H3K9 monomethylation, AlphaScreen, 2 h. Potency, µM (highest dose often 102 µM), most hits filed as inhibitors. actives 8.8% (n = 350,000). AID 504332, 2011; further: nearly all actives have a fitted effect of over 75% in size
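G9a (20 nM) was preincubated 15 min with compound, then reacted 2 h at room temperature with 500 nM biotin-H3K9 peptide and 20 µM SAM. Monomethyl-H3K9 detected by AlphaScreen using anti-H3K9me1 antibody.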
12-hLO cuvette: Cuvette-Based Assay for Inhibitors of 12-hLO (12-human lipoxygenase): 8HQ Series - Round 1; purified 12-hLO, cuvette UV 234 nm product formation; shares compounds with BAZ2B block; Potency, µM, hits mostly inhibitors; actives 60% (n = 35);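 active means compounds that slowed 12-hLO product formation enough to yield a measured IC50 potency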
JMJD2E inh-1: Inhibitors of Human Jumonji Domain Containing 2E (JMJD2E): 8HQs - Round 1; shares compounds with BAZ2B block; JMJD2E demethylase, FDH-coupled NADH fluorescence; Potency, µM (series often up to 57 µM), most hits filed as inhibitors; actives 89% (n = 130)
JMJD2E inh-2: Confirmation qHTS Assay for Inhibitors of Human Jumonji Domain Containing 2E (JMJD2E) | shares compounds with JMJD2A Tudor inh | Potency, µM (titrated, usually from 56.8 µM), hits mostly inhibitors | actives 93% (n = 140) | Recombinant JMJD2E, FDH-coupled NADH fluorescence (FDH is formaldehyde dehydrogenase)
FDH counter: Counterscreen for JMJD2E Inhibitors: qHTS Assay for Inhibitors of Formaldehyde Dehydrogenase (FDH) | shares compounds with JMJD2A Tudor inh | FDH enzyme assay, NADH fluorescence kinetic | Potency, µM (series often up to 56.7 µM), most hits filed as inhibitors | actives 10% (n = 140)
JMJD2E MS inh: MALDI-TOF-MS Assay for Inhibitors of Human Jumonji Domain Containing 2E (JMJD2E); shares compounds with JMJD2A Tudor inh; recombinant JMJD2E demethylation, MALDI-TOF-MS; Potency, µM, actives largely listed as inhibitors; actives 90% (n = 45); AID 2688, 2010;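 active means compounds whose IC50 for blocking JMJD2E demethylation is below 100 µM; inconclusive means dose dependent effect but IC50 above 100 µM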
G9a inh-2: qHTS Assay for Inhibitors of Histone Lysine Methyltransferase G9a: Hit Confirmation; shares compounds with JMJD2A Tudor inh; Potency, µM, usual class: inhibitors; G9a H3K9 monomethylation, AlphaScreen, 2 h; actives 89% (n = 370); AID 588344, 2011; further: nearly all actives have a fitted effect of over 65% in size
Numbers stand for hits; i = inactive; ? = inconclusive; nt = no result given; [ ] = dose if it differs, or a comment. Unless noted, the call rests on the fitted dose curve; in most records, active means well fitted curve in the direction sought with a large enough effect; inconclusive means small, poorly fitted or top-dose-only effect, or another doubt; inactive means no such curve, though single readings can be large; an effect the other way counts as inactive or inconclusive.

SMILES | HP1b binding inh | Sfp PPTase inh | BAZ2B block | JMJD2A Tudor inh | G9a inh-1 | JMJD2E inh-1 | JMJD2E inh-2 | FDH counter | others
CCC(=O)NC(c1cccs1)c1cc([N+](=O)[O-])c2cccnc2c1O (stereo not given) | i | 7.08µM | 7.94µM | 79.4µM | ? | 14.1µM | 14.1µM | i | 12-hLO cuvette=0.8µM
CCn1c2ccccc2c2cc(NC(=O)N3CCOCC3)ccc21 | i | i | ? | i | ? | nt | nt | nt | G9a inh-2=10
COc1ccc(S(=O)(=O)N[C@@H](CC(C)C)C(=O)O)cc1 | i | i | i | i | i | nt | nt | nt
Oc1ccc(COc2ccccc2Cl)c2cccnc12 | nt | nt | nt | 79.4µM | nt | 12.6µM | 12.6µM | i
CN(Cc1ccccc1)C(=O)COc1ccc(Br)cc1Cl | i | i | i | i | i | nt | nt | nt
O=C(c1cccc(Cl)c1)N1CCC(N2CCC(C(=O)N3CCOCC3)CC2)CC1 | i | i | i | i | nt | nt | nt | nt
COc1ccc2oc(C(=O)NC(C)c3ccccn3)c(C)c2c1 (stereo not given) | i | nt | nt | i | nt | nt | nt | nt
Oc1ccc(CCc2ccccc2)c2cccnc12 | nt | nt | nt | 44.7µM | nt | 7.08µM | 9.13µM | i | JMJD2E MS inh=89.5
CCC(C)[C@H](N)c1nnc(SCC(=O)c2ccc(Cl)cc2)o1 (stereo not given in full) | i | i | i | i | i | nt | nt | nt
COc1ccc(OC)c(NC(=O)CSc2ccc(-c3cccs3)nn2)c1 | i | nt | i | ? | 2.82µM | nt | nt | nt | G9a inh-2=10.2
CCC(=O)NC(c1ccco1)c1cc(Cl)c2cccnc2c1O (stereo not given) | i | i | 44.7µM | ? | i | 6.31µM | 6.31µM | i | 12-hLO cuvette=1µM
COC(=O)c1ccc(OC(C)=O)c2ncccc12 | nt | nt | nt | nt | nt | 12.9µM | 14.5µM | i
COc1cc2c(c(NC(C)=O)c1)N(C(C)=O)CCC2 | i | nt | nt | i | nt | nt | nt | nt
CCC(=O)NC(c1ccc(F)cc1)c1cc(Cl)c2cccnc2c1O (stereo not given) | nt | nt | nt | i | nt | 15.8µM | 15.8µM | i
Cn1cnnc1SCc1ccc(C(=O)O)cc1 | i | i | i | i | i | nt | nt | nt
O=C(Nc1sc2c(c1C(=O)Nc1cccc(Cl)c1)CCCC2)c1cccs1 | i | nt | i | 71µM | 1.6µM | nt | nt | nt | G9a inh-2=4.1
CCC(=O)NC(c1ccc(C)s1)c1cc(Cl)c2cccnc2c1O (stereo not given) | nt | nt | nt | i | nt | i | 10.2µM | i | 12-hLO cuvette=3.5µM
CCOc1cc2[nH]c(=O)n(Cc3ccc(C(=O)N4CCN(c5ccccc5)CC4)cc3)c(=O)c2cc1OCC | i | nt | i | i | i | nt | nt | nt
CC1(C)CC(=O)C(C(C2=C(O)CC(C)(C)CC2=O)c2ccc(Cl)c([N+](=O)[O-])c2)C(=O)C1 (stereo not given) | i | i | i | i | ? | nt | nt | nt

From PubChem
